# Laboratory results taken from PubChem BioAssay (EPA / NIEHS).
# Active and inactive are the calls of the source. Rule for the calls: active = hit-call score of the fitted dose curve at least 0.9, where 1 is the maximum; inactive = score below 0.9.
# Experiment: ATG_PPRE_CIS: Attagene CIS-FACTORIAL HepG2 Assay for human Peroxisome Proliferator-activated Response Element (PPRE) (AID 2282958)
# Settings: HepG2 PPRE cis-element reporter, Attagene transcription factor profiling; actives raise or lower the signal
# Description: ATG_CIS is a cell-based, multiplexed-readout assay that uses HepG2, a human liver cell line, with measurements taken at 24 hours after chemical dosing in a 24-well plate.ATG_PPRE_CIS is one of 52 assay component(s) measured or calculated from the ATG_CIS assay. It is designed to make measurements of mRNA induction, a form of inducible reporter, as detected with fluorescence intensity signals by Reverse transcription polymerase chain reaction (RT-PCR) and Capillary electrophoresis technology.Data from the assay component ATG_PPRE_CIS was analyzed into 1 assay endpoint. This assay endpoint, ATG_PPRE_CIS, was analyzed with bidirectional fitting relative to DMSO as the negative control and baseline of activity. Using a type of inducible reporter, measures of mRNA for gain or loss-of-signal activity can be used to understand the reporter gene at the transcription factor-level as they relate to the gene PPARA and PPARD and PPARG. Furthermore, this assay endpoint can be referred to as a primary readout, because this assay has produced multiple assay endpoints where this one serves a reporter gene function. To generalize the intended target to other relatable targets, this assay endpoint is annotated to the nuclear receptor intended target family, where the subfamily is non-steroidal.
# Human liver HepG2 cells are transiently transfected with multiple reporter transcription units (MRTUs) in 6-well plates using FuGene 6 reagent (Roche; 3 ml FuGene/1 mg DNA). The MRTU constructs are regulated by a cis-regulating element (promoter). […] A major difference between the CIS and TRANS system is that in CIS activities of endogenous TFs are measured, whereas the TRANS assay evaluates changes in activities of exogenous, chimeric NR-Gal4 proteins. […] At the end of 24 hour incubation, total RNA was isolated using TriZol reagent (Invitrogen). The isolated RNA is then reverse-transcribed using oligo(dT) primer and Mo-MLV reverse transcriptase (Invitrogen) with DNAse I (Ambion) treatment for 30 min. The one-tenth of the produced cDNA was amplified by PCR using Taq DNA polymerase (Invitrogen) and two reporter sequence-specific primers. The PCR products were fluorescently labeled by primer extension with 6-arboxyfluorescein (6-FAM) 5'-labeled reporter sequence-specific primer (2 min at 95 C, 20 s at 68 C and 10 min at 72 C) and these products were digested with 5U of HpaI (New England Biolabs) for 2h at 37 C. The fragments were purified using Qiaquick PCR columns (Qiagen), analyzed on an ABI 3130xL genetic analyzer (Applied Biosystems) with peak positions identified by using a set of X-rhodamine (ROX)-labeled MapMarker1000 molecular weight standards (BioVentures). The raw capillary electrophoresis data was processed using Attagraph software (Attagene).
Structure (SMILES),outcome,AC50
O=C(c1ccccc1)c1ccc(Cl)cc1,inactive,
C=C(C)CCCC,inactive,
Nc1c(Br)cc([N+](=O)[O-])cc1Br,inactive,
O=C(O)CCC(F)(F)C(F)(F)C(F)(F)F,inactive,
CCC/C=C/CO,inactive,
Oc1ccc2c(c1)CCC2,inactive,
NC(=O)C(F)(F)C(F)(F)C(F)(F)C(F)(F)C(N)=O,inactive,
Cc1ccc(S(=O)(=O)C(I)I)cc1,,62.5 µM (active)
CCOC(=O)CC(=O)C(F)(F)C(F)(F)F,inactive,
CC1=CCC(=O)O1,inactive,
Cc1ccc(O)cn1,inactive,
Cc1cc(O)c(C(C)(C)C)cc1C(C)(C)C,inactive,
FC(F)(F)C(F)(F)C(F)(F)C(F)(F)C(F)(F)C(F)(F)C(F)(F)CCI,inactive,
CCCCCCCCCCCCCCCCC,inactive,
C[Si](Cl)(Cl)CCC(F)(F)C(F)(F)C(F)(F)C(F)(F)C(F)(F)C(F)(F)F,inactive,
O=C(O)C(F)(F)C(F)(F)C(F)(F)C(=O)O,inactive,
CC(C)=CCCC(C)O (stereo not given),inactive,
CCN(CC)c1ccc(C=O)c(O)c1,inactive,
CC(C)C(=O)OCc1ccccc1,inactive,
CCc1cc(Cc2cc(CC)c(N)c(CC)c2)cc(CC)c1N,inactive,

Structure (SMILES),outcome,AC50
OCC(F)(F)C(F)(F)C(F)(F)C(F)(F)C(F)(F)C(F)(F)CO,inactive,
CCCCCCCCCCCCC[N+](C)(C)Cc1ccccc1,inactive,
CC(=O)C=O,inactive,
CC(=O)c1ccccc1N,inactive,
NS(=O)(=O)C(F)(F)C(F)(F)C(F)(F)C(F)(F)C(F)(F)C(F)(F)F,,50.2 µM (active)
CCCCCCCCCCCCCC[P+](CCCC)(CCCC)CCCC,inactive,
CC(C)CC=C(C=O)c1ccccc1,inactive,
Cc1ccc2c(c1)OCC(=O)CO2,inactive,
CC(C)(C)C(=O)C1C(=O)c2ccccc2C1=O,,59.7 µM (active)
O=c1cccc[nH]1,inactive,
CCCCOC(=O)[C@H](C)O,inactive,
COc1ccccc1C=O,inactive,
CCN(CC)c1ccc(C=O)cc1,inactive,
CC(C)(C)c1cc(CCC(=O)OCC(COC(=O)CCc2cc(C(C)(C)C)c(O)c(C(C)(C)C)c2)(COC(=O)CCc2cc(C(C)(C)C)c(O)c(C(C)(C)C)c2)COC(=O)CCc2cc(C(C)(C)C)c(O)c(C(C)(C)C)c2)cc(C(C)(C)C)c1O,inactive,
CC(O)C#CC(C)O (stereo not given),inactive,
O=C=NCc1cccc(CN=C=O)c1,inactive,
O=C(O)C(F)(F)C(F)(F)C(F)(F)OC(F)(F)F,inactive,
CCCCCCCC/C=C\CCCCCCCC(=O)OCC(O)CO (stereo not given),inactive,
OCC(F)(F)C(F)(F)C(F)(F)C(F)(F)C(F)(F)C(F)(F)C(F)(F)C(F)(F)CO,inactive,
CC(C)(C)c1cc(Cc2cc(C(C)(C)C)c(O)c(C(C)(C)C)c2)cc(C(C)(C)C)c1O,inactive,
